Assays:
[1] = biological target: Sphingosine kinase 1 (Homo sapiens) (UniProt Q9NYA1); settings: at 1 µM;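 further: mean SPHK1 inhibition value reported from the GSK PKIS kinase panel screen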
[2] = biological target: T1, Sphingosine kinase 2 (Homo sapiens) (UniProt Q9NRA0); settings: at 0.1 µM
T1 sequence (whole entry): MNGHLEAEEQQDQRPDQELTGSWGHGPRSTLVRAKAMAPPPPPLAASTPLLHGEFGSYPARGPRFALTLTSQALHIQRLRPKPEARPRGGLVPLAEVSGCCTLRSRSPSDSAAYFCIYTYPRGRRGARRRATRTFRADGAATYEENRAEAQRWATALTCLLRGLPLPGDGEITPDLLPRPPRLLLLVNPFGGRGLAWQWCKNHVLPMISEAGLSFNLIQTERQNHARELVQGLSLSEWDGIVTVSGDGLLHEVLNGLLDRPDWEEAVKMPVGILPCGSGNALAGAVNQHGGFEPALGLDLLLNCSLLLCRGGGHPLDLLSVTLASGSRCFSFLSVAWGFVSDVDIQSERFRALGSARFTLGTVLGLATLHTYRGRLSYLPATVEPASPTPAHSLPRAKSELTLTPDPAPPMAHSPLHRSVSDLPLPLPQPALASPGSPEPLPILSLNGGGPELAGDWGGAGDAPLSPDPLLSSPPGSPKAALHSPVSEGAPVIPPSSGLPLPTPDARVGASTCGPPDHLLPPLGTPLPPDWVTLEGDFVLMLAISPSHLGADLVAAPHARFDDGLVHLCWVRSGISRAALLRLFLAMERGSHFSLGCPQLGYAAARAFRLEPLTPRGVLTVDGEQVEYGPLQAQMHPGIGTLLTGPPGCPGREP

[3] = biological target: T1, Sphingosine kinase 2 (Homo sapiens); settings: at 1 µM
[4] = biological target: Casein kinase II subunit alpha (Homo sapiens) (UniProt P68400); settings: at 0.1 µM
[5] = biological target: Casein kinase II subunit alpha (Homo sapiens) (UniProt P68400); settings: at 1 µM
[6] = biological target: T2, Inhibitor of nuclear factor kappa-B kinase subunit alpha (Homo sapiens) (UniProt O15111); settings: at 0.1 µM
T2 sequence (whole entry): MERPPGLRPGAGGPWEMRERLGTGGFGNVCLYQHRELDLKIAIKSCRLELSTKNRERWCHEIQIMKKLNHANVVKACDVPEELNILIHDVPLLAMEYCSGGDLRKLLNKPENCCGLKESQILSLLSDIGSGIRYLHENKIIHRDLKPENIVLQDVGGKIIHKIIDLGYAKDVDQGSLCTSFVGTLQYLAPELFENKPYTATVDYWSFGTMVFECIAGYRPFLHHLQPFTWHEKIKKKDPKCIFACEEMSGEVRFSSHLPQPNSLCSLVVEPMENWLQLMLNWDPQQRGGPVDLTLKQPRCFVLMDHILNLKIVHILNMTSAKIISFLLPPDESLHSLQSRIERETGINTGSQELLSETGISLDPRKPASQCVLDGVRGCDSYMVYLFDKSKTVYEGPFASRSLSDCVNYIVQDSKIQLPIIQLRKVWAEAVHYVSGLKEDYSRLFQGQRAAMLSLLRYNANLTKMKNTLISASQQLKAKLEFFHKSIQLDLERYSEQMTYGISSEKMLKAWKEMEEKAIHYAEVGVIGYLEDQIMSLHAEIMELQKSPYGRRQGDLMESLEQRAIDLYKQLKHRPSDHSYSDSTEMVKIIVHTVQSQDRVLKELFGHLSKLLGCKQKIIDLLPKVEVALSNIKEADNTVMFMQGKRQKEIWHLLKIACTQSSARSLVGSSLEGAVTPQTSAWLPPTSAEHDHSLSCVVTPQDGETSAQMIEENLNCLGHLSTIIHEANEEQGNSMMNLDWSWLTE

[7] = biological target: T2, Inhibitor of nuclear factor kappa-B kinase subunit alpha (Homo sapiens); settings: at 1 µM
[8] = biological target: T3, Inhibitor of nuclear factor kappa-B kinase subunit beta (Homo sapiens) (UniProt O14920); settings: at 0.1 µM
T3 sequence (whole entry): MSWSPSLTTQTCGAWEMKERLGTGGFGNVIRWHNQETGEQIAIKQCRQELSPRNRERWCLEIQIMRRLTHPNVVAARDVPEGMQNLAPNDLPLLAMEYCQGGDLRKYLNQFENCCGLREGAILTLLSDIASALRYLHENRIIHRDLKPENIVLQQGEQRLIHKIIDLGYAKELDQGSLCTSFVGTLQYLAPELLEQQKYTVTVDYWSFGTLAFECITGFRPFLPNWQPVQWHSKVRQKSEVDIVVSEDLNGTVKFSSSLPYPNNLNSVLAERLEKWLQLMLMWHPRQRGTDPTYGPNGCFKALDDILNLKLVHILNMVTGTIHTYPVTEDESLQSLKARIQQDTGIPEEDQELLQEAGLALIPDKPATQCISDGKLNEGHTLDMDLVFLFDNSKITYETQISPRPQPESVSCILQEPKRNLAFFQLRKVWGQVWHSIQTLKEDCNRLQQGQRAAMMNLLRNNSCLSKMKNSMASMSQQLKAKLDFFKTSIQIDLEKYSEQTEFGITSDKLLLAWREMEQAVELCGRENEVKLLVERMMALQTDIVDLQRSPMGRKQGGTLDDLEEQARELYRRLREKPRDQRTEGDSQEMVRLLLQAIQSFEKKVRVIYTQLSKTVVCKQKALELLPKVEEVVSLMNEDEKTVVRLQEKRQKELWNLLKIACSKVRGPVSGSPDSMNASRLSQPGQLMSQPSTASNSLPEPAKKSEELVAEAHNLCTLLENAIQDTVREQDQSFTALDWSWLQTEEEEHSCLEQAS

[9] = biological target: T3, Inhibitor of nuclear factor kappa-B kinase subunit beta (Homo sapiens); settings: at 1 µM
[10] = biological target: T4, Inhibitor of nuclear factor kappa-B kinase subunit epsilon (Homo sapiens) (UniProt Q14164); settings: at 0.1 µM
T4 sequence (whole entry): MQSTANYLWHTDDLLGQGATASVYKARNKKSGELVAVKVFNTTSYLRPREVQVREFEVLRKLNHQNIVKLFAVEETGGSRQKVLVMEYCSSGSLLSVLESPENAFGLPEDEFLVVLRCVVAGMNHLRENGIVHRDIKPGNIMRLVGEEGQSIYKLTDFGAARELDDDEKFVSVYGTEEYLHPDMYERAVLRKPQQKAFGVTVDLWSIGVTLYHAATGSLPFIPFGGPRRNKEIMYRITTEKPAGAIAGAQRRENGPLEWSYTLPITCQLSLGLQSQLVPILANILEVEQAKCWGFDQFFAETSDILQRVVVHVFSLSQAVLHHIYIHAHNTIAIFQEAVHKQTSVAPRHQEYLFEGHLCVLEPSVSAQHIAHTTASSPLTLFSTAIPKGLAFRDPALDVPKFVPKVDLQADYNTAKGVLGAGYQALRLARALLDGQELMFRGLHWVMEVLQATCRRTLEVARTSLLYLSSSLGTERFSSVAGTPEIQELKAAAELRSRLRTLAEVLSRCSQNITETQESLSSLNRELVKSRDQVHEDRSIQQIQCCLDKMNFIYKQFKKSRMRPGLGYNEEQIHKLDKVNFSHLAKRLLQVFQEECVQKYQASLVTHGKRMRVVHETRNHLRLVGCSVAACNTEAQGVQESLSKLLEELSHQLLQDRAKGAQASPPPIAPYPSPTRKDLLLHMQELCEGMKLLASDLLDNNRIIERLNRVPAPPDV

[11] = biological target: T4, Inhibitor of nuclear factor kappa-B kinase subunit epsilon (Homo sapiens); settings: at 1 µM
[12] = biological target: T5, Serine/threonine-protein kinase Nek1 (Homo sapiens) (UniProt Q96PY6); settings: at 0.1 µM
T5 sequence (whole entry): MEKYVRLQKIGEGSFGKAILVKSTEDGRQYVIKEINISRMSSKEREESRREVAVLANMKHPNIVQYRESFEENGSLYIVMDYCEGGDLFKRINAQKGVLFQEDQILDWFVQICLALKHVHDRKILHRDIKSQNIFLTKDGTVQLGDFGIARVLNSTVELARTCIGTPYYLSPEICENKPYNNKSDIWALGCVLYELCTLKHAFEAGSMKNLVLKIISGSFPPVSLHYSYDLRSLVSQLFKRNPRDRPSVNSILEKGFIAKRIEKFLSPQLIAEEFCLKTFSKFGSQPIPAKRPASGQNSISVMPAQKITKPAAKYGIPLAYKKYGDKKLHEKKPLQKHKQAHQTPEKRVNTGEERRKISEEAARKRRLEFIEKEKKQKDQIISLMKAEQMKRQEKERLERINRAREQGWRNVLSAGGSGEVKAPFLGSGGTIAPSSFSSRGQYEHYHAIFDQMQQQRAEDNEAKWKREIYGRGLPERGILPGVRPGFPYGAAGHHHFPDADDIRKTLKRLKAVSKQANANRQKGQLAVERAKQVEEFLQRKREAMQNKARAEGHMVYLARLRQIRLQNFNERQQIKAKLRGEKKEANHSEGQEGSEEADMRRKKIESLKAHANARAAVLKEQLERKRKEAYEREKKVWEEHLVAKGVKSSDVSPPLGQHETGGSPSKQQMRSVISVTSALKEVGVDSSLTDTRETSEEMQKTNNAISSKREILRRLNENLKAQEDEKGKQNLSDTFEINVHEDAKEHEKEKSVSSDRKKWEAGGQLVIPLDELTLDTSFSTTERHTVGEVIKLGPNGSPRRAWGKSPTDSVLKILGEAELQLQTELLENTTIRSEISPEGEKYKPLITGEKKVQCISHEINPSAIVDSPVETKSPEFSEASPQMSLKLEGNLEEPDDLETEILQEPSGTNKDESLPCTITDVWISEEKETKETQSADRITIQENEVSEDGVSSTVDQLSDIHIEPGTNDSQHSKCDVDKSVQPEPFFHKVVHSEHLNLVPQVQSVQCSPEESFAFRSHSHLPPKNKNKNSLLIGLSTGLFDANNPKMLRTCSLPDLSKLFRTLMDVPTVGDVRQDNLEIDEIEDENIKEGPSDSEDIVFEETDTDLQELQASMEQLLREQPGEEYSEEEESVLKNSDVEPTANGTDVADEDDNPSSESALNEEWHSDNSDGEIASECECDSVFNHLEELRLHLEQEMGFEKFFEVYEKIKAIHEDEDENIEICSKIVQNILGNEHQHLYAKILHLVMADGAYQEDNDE

[13] = biological target: T5, Serine/threonine-protein kinase Nek1 (Homo sapiens); settings: at 1 µM
[14] = biological target: T6, Serine/threonine-protein kinase Nek2 (Homo sapiens) (UniProt P51955); settings: at 0.1 µM
T6 sequence (whole entry): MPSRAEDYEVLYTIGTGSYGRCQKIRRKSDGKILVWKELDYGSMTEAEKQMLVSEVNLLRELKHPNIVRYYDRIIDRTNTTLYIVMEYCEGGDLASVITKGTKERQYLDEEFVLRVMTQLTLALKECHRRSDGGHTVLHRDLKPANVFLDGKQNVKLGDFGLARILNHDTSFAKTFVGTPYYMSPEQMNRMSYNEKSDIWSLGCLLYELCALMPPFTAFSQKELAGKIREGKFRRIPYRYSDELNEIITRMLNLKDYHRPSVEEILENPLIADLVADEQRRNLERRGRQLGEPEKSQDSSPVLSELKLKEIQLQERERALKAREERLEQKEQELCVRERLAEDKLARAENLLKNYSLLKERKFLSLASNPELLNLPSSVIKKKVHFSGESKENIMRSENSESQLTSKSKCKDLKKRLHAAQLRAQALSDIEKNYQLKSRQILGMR

[15] = biological target: T6, Serine/threonine-protein kinase Nek2 (Homo sapiens); settings: at 1 µM
[16] = biological target: Serine/threonine-protein kinase Nek6 (Homo sapiens) (UniProt Q9HC98); settings: at 0.1 µM
[17] = biological target: Serine/threonine-protein kinase Nek6 (Homo sapiens) (UniProt Q9HC98); settings: at 1 µM
[18] = biological target: Serine/threonine-protein kinase Nek7 (Homo sapiens) (UniProt Q8TDX7); settings: at 0.1 µM
[19] = biological target: Serine/threonine-protein kinase Nek7 (Homo sapiens) (UniProt Q8TDX7); settings: at 1 µM
[20] = biological target: T7, Serine/threonine-protein kinase Nek9 (Homo sapiens) (UniProt Q8TD19); settings: at 0.1 µM;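 further: reported value is the mean percent inhibition of NEK9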
T7 sequence (whole entry): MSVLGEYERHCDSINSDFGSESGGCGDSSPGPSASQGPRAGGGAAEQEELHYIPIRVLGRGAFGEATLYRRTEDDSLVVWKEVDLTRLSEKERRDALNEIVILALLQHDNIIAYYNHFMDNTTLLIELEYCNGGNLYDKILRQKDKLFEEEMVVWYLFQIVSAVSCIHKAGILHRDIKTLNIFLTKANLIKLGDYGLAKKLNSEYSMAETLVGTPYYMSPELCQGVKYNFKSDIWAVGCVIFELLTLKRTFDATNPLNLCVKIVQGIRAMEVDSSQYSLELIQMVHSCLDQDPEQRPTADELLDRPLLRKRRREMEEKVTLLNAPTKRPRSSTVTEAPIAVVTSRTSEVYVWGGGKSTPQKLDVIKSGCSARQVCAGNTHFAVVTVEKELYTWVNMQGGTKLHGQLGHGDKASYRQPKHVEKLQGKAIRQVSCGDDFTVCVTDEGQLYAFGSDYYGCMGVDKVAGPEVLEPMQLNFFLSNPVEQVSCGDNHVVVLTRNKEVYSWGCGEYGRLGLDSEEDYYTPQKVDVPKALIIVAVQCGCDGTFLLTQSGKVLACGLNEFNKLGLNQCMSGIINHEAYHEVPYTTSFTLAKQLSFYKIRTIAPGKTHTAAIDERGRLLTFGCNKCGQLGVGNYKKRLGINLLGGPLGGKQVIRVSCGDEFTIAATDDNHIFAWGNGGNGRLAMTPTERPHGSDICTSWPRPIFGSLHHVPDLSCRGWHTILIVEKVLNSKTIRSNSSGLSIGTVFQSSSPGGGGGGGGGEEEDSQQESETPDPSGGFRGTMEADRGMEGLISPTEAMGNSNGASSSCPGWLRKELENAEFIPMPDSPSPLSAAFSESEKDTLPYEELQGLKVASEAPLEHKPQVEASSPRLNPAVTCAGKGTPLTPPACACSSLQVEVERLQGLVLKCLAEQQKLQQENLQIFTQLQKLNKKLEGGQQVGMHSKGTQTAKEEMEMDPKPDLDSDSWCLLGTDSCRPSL

Sequence of Serine/threonine-protein kinase Nek6 (Homo sapiens) (Q9HC98 whole entry): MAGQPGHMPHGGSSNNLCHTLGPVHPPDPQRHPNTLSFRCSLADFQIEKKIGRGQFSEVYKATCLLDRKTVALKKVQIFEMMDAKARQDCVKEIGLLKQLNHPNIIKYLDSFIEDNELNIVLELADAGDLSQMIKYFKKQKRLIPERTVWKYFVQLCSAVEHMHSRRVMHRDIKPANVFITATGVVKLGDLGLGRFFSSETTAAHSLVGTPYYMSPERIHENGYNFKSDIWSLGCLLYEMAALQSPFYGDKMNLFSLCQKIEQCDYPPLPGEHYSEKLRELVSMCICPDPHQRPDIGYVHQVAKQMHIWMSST
Sequence of Casein kinase II subunit alpha (Homo sapiens) (P68400 whole entry, looked up): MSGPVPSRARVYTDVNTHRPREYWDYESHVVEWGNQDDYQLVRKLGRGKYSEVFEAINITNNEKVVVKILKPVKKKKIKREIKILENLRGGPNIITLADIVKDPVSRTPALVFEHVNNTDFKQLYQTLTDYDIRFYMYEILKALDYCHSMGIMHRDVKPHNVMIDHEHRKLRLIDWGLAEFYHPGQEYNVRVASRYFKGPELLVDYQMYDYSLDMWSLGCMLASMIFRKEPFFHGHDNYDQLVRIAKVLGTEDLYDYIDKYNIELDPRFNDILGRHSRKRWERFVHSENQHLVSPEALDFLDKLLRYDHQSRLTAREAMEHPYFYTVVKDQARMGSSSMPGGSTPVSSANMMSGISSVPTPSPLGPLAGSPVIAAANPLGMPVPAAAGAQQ
Sequence of Serine/threonine-protein kinase Nek7 (Homo sapiens) (Q8TDX7 whole entry, looked up): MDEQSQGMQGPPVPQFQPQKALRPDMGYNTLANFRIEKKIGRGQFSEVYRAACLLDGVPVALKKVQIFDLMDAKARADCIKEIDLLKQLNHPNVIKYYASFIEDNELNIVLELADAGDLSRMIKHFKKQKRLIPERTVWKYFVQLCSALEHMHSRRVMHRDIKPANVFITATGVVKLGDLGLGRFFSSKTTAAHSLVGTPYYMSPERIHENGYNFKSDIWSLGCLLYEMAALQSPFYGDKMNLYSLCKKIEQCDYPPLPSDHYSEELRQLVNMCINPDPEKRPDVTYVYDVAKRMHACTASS
Sequence of Sphingosine kinase 1 (Homo sapiens) (Q9NYA1 whole entry): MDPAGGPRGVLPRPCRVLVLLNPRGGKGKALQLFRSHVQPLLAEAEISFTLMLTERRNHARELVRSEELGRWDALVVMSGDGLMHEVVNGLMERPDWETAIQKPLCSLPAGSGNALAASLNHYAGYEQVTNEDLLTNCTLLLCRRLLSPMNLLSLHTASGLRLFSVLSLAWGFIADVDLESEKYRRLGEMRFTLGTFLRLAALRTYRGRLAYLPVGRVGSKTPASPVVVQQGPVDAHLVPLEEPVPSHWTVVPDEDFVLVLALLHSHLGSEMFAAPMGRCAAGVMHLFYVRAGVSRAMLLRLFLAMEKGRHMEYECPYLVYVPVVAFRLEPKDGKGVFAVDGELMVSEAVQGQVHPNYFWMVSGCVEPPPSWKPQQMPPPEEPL

Row | SMILES | inhibition [1] [%] | inhibition [2] [%] | inhibition [3] [%] | inhibition [4] [%] | inhibition [5] [%] | inhibition [6] [%] | inhibition [7] [%] | inhibition [8] [%] | inhibition [9] [%] | inhibition [10] [%] | inhibition [11] [%] | inhibition [12] [%] | inhibition [13] [%] | inhibition [14] [%] | inhibition [15] [%] | inhibition [16] [%] | inhibition [17] [%] | inhibition [18] [%] | inhibition [19] [%] | inhibition [20] [%]
1 | NC(=O)c1sc(-n2cnc3ccccc32)cc1OCc1ccccc1Br | -0.07 | 1.77 | 0 | 5.03 | 5.76 | 4.61 | 7.53 | 4.02 | 5.66 | 8.4 | 6.21 | 1.75 | 2.24 | 4.32 | 3.39 | -0.26 | 2.86 | 3.33 | 9.69 | 8.49
2 | CN1CCN(C(=O)c2ccc(NC(=O)Nc3ccc(N(C)c4ccnc(Nc5ccc(CS(C)(=O)=O)cc5)n4)cc3)cc2)CC1 | 2.73 | 0 | -0.74 | 7.1 | 2.55 | 3.61 | 9.53 | 3.95 | 5.76 | 4.12 | 14.2 | 5.21 | 29.1 | 2.78 | 3.14 | 1.8 | -1.02 | 2.05 | 5.08 | 6.54

Source: ChEMBL document CHEMBL1961873, “Compounds: GSK PKIS; Assays: Nanosyn kinase panel” (2012)
